{"source": "the supplement of paper PMC8728848", "binders": {"B1": {"name": "AidA (Burkholderia cenocepacia) (protein)", "chain": "MSRVTDVLVSFDTETILKKYPNPSKNPAAPTLIDWRYVYMVTNQDNVISGQAGGELDLKAQVGDLIRWRETSLSLGFENQVVFYKFIGNVGNDLISTPTPRVAEASIPVPNTSKPEVPTCQKVANYYWSSECLKVGRVTYHFQFQIIDRNCQSQGCFSWDPFISIHN"}}, "test_in_all_cases": "glycan array binding signal (z-score within array); higher = stronger binding", "settings_in_all_cases": "glycan notation: IUPAC condensed, linker removed", "key": {"[1]": {"molecular_target": "GlcNAc(b1-2)Man(a1-3)[GlcNAc(b1-4)][GlcNAc(b1-2)Man(a1-6)]Man(b1-4)GlcNAc(b1-4)[Fuc(a1-6)]GlcNAc", "method_in_brief": "(§1)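 Negative Z-scores can be read as non-binding. The Z-score is calculated within each array and then averaged across arrays of one protein sequence at different concentrations or buffers and across linkers. Arrays, 3228 in all, were curated from the Consortium for Functional Glycomics database and kept only where the protein sequence was available.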"}, "[2]": {"molecular_target": "GlcNAc(b1-3)Gal(b1-4)GlcNAc(b1-2)[GlcNAc(b1-3)Gal(b1-4)GlcNAc(b1-6)]Man(a1-6)[GlcNAc(b1-3)Gal(b1-4)GlcNAc(b1-2)Man(a1-3)]Man(b1-4)GlcNAc(b1-4)GlcNAc", "method_in_brief": "as §1"}, "[3]": {"molecular_target": "GlcNAc(b1-3)Gal(b1-4)GlcNAc(b1-3)Gal(b1-4)GlcNAc", "method_in_brief": "as §1"}, "[4]": {"molecular_target": "GlcNAc(b1-3)Gal(b1-4)GlcNAc(b1-3)Gal(b1-4)GlcNAc(b1-3)Gal(b1-4)GlcNAc(b1-3)Gal(b1-4)GlcNAc(b1-2)Man(a1-3)[GlcNAc(b1-3)Gal(b1-4)GlcNAc(b1-3)Gal(b1-4)GlcNAc(b1-3)Gal(b1-4)GlcNAc(b1-3)Gal(b1-4)GlcNAc(b1-2)Man(a1-6)]Man(b1-4)GlcNAc(b1-4)[Fuc(a1-6)]GlcNAc", "method_in_brief": "as §1"}, "[5]": {"molecular_target": "GlcNAc(b1-3)Gal(b1-4)GlcNAc(b1-3)[GlcNAc(b1-3)Gal(b1-4)GlcNAc(b1-3)]GalNAc", "method_in_brief": "as §1"}, "[6]": {"molecular_target": "GlcNAc(b1-3)Gal(b1-4)GlcNAc(b1-6)[Gal(b1-3)]GalNAc", "method_in_brief": "as §1"}, "GlcNAc(b1-3)Man": {"molecular_target": "GlcNAc(b1-3)Man", "method_in_brief": "as §1"}, "[7]": {"molecular_target": "Man(a1-2)Man(a1-3)[Man(a1-2)Man(a1-6)]Man", "method_in_brief": "as §1"}, "[8]": {"molecular_target": "Man(a1-2)Man(a1-3)[Man(a1-2)Man(a1-6)]Man(a1-6)[Man(a1-2)Man(a1-2)Man(a1-3)]Man(b1-4)GlcNAc(b1-4)GlcNAc", "method_in_brief": "as §1"}, "[9]": {"molecular_target": "Man(a1-2)Man(a1-6)[Man(a1-3)]Man(a1-6)[Man(a1-2)Man(a1-2)Man(a1-3)]Man", "method_in_brief": "as §1"}, "[10]": {"molecular_target": "Man(a1-3)[Man(a1-6)]Man(b1-4)GlcNAc(b1-4)GlcNAc", "method_in_brief": "as §1"}, "[11]": {"molecular_target": "Man(a1-3)[Man(a1-6)]Man(b1-4)GlcNAc(b1-4)[Fuc(a1-6)]GlcNAc", "method_in_brief": "as §1"}, "Neu5Ac(a2-3)Gal": {"molecular_target": "Neu5Ac(a2-3)Gal", "method_in_brief": "as §1"}, "[12]": {"molecular_target": "Neu5Ac(a2-3)Gal(b1-3)GalNAc", "method_in_brief": "as §1"}, "[13]": {"molecular_target": "Neu5Ac(a2-3)Gal(b1-3)GlcNAc(b1-3)Gal(b1-3)GlcNAc", "method_in_brief": "as §1"}, "[14]": {"molecular_target": "Neu5Ac(a2-3)Gal(b1-4)GlcNAc(b1-2)Man", "method_in_brief": "as §1"}, "[15]": {"molecular_target": "Neu5Ac(a2-3)Gal(b1-4)GlcNAc(b1-3)Gal(b1-4)GlcNAc(b1-6)[Gal(b1-3)]GalNAc", "method_in_brief": "as §1"}, "[16]": {"molecular_target": "Neu5Ac(a2-3)Gal(b1-4)GlcNAc(b1-6)[Neu5Ac(a2-3)Gal(b1-3)]GalNAc", "method_in_brief": "as §1"}, "[17]": {"molecular_target": "Neu5Ac(a2-3)Gal(b1-4)[Fuc(a1-3)]GlcNAc(b1-3)GalNAc", "method_in_brief": "as §1"}, "[18]": {"molecular_target": "Neu5Ac(a2-3)Gal6S(b1-4)GlcNAc", "method_in_brief": "as §1"}, "[19]": {"molecular_target": "Neu5Ac(a2-3)[GalNAc(b1-4)]Gal(b1-4)GlcNAc", "method_in_brief": "as §1"}, "[20]": {"molecular_target": "Neu5Ac(a2-6)Gal(b1-4)GlcNAc(b1-2)Man(a1-3)Man(b1-4)GlcNAc(b1-4)GlcNAc", "method_in_brief": "as §1"}, "[21]": {"molecular_target": "Neu5Ac(a2-6)Gal(b1-4)GlcNAc(b1-2)Man(a1-3)[GlcNAc(b1-2)Man(a1-6)]Man(b1-4)GlcNAc(b1-4)GlcNAc", "method_in_brief": "as §1"}, "[22]": {"molecular_target": "Neu5Ac(a2-6)Gal(b1-4)GlcNAc(b1-2)Man(a1-6)Man(b1-4)GlcNAc(b1-4)GlcNAc", "method_in_brief": "as §1"}, "[23]": {"molecular_target": "Neu5Ac(a2-6)Gal(b1-4)GlcNAc(b1-2)Man(a1-6)[Man(a1-3)]Man(b1-4)GlcNAc(b1-4)GlcNAc", "method_in_brief": "as §1"}, "[24]": {"molecular_target": "Neu5Ac(a2-6)Gal(b1-4)GlcNAc(b1-6)[Gal(b1-3)]GalNAc", "method_in_brief": "as §1"}, "[25]": {"molecular_target": "Neu5Ac(a2-6)GlcNAc(b1-4)GlcNAc(b1-4)GlcNAc", "method_in_brief": "as §1"}, "Neu5Ac(b2-6)GalNAc": {"molecular_target": "Neu5Ac(b2-6)GalNAc", "method_in_brief": "as §1"}, "[26]": {"molecular_target": "Neu5Gc(a2-8)Neu5Gc(a2-3)Gal(b1-4)GlcNAc(b1-3)Gal(b1-4)GlcNAc", "method_in_brief": "as §1"}}, "note": "About 410 targets per protein were measured; listed, in parts, are those with the strongest signals and a random draw of the rest.", "data": [{"binder": "B1", "values": [{"measurement": "glycan array binding signal (z-score)", "setting": "[1]", "result": -0.375}, {"measurement": "glycan array binding signal (z-score)", "setting": "[2]", "result": 2.61}, {"measurement": "glycan array binding signal (z-score)", "setting": "[3]", "result": 0.86}, {"measurement": "glycan array binding signal (z-score)", "setting": "[4]", "result": -0.735}, {"measurement": "glycan array binding signal (z-score)", "setting": "[5]", "result": -0.928}, {"measurement": "glycan array binding signal (z-score)", "setting": "[6]", "result": -0.57}, {"measurement": "glycan array binding signal (z-score)", "setting": "GlcNAc(b1-3)Man", "result": -0.022}, {"measurement": "glycan array binding signal (z-score)", "setting": "[7]", "result": -0.113}, {"measurement": "glycan array binding signal (z-score)", "setting": "[8]", "result": 0.274}, {"measurement": "glycan array binding signal (z-score)", "setting": "[9]", "result": -0.364}, {"measurement": "glycan array binding signal (z-score)", "setting": "[10]", "result": -0.131}, {"measurement": "glycan array binding signal (z-score)", "setting": "[11]", "result": 1.97}, {"measurement": "glycan array binding signal (z-score)", "setting": "Neu5Ac(a2-3)Gal", "result": -0.347}, {"measurement": "glycan array binding signal (z-score)", "setting": "[12]", "result": -0.739}, {"measurement": "glycan array binding signal (z-score)", "setting": "[13]", "result": -0.146}, {"measurement": "glycan array binding signal (z-score)", "setting": "[14]", "result": 1.58}, {"measurement": "glycan array binding signal (z-score)", "setting": "[15]", "result": -0.559}, {"measurement": "glycan array binding signal (z-score)", "setting": "[16]", "result": -0.108}, {"measurement": "glycan array binding signal (z-score)", "setting": "[17]", "result": 1.86}, {"measurement": "glycan array binding signal (z-score)", "setting": "[18]", "result": -0.261}, {"measurement": "glycan array binding signal (z-score)", "setting": "[19]", "result": -0.388}, {"measurement": "glycan array binding signal (z-score)", "setting": "[20]", "result": -0.123}, {"measurement": "glycan array binding signal (z-score)", "setting": "[21]", "result": -0.443}, {"measurement": "glycan array binding signal (z-score)", "setting": "[22]", "result": -0.428}, {"measurement": "glycan array binding signal (z-score)", "setting": "[23]", "result": 0.17}, {"measurement": "glycan array binding signal (z-score)", "setting": "[24]", "result": -0.153}, {"measurement": "glycan array binding signal (z-score)", "setting": "[25]", "result": -0.74}, {"measurement": "glycan array binding signal (z-score)", "setting": "Neu5Ac(b2-6)GalNAc", "result": 0.412}, {"measurement": "glycan array binding signal (z-score)", "setting": "[26]", "result": -0.459}]}]}
